Assay in all cases: PBM binding z-score (relative to random genomic background probes); higher = stronger binding; sequences stand for … in GC…GCGATTGACAGCGTAGAATGAAGG
Test [1] concerns FXR:RXRa (NR concentration 270 nM, RXRa partner concentration 90 nM). Summed up:
(§1)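 Scanned fluorescence from custom Agilent 4×180K protein-binding microarrays was regression-normalized. Binding z-scores use random background probes as reference. Ligand-free nuclear receptor dimers were incubated on the arrays for 1 h and detected with antibodies against each partner (one per run).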

In test [2] the test system is LXRa:RXRa (NR concentration 270 nM, RXRa partner concentration 90 nM). The gist of the method: as §1
For test [3], the system named is LXRa homodimer (NR concentration 270 nM). Summed up: as §1
For test [4], the system named is LXRb:RXRa (NR concentration 270 nM, RXRa partner concentration 90 nM). The gist of the method: as §1
The test system of test [5] is LXRb homodimer (NR concentration 270 nM). The gist of the method: as §1
In test [6] the test system is PPARa:RXRa (NR concentration 270 nM, RXRa partner concentration 90 nM). Summed up:
as §1

Test [7] deals with PPARg:RXRa (NR concentration 180 nM, RXRa partner concentration 90 nM). Summed up:
as §1

Test [8] relates to PPARg:RXRa 270nM:90nM, anti-RXR (NR concentration 270 nM, RXRa partner concentration 90 nM). The gist of the method: as §1
Test [9] relates to PPARg:RXRa 30nM:10nM, anti-RXR (NR concentration 30 nM, RXRa partner concentration 10 nM). The gist of the method: as §1
Test [10] has as its system PPARg:RXRa 90nM:30nM, anti-RXR (NR concentration 90 nM, RXRa partner concentration 30 nM). The gist of the method:
as §1

Test [11] concerns PPARg:RXRa DBDmut IVT, anti-RXR (DBD mutation: RXRa K156A/R161A, NR concentration 270 nM, RXRa partner concentration 90 nM). Summed up: as §1
Test [12] relates to PPARg:RXRa IVT, anti-PPARg (NR concentration 270 nM, RXRa partner concentration 90 nM). The gist of the method: as §1
Test [13] concerns PPARg DBDmut:RXRa IVT, anti-PPARg (DBD mutation: PPARg1 K132A/R137A, NR concentration 270 nM, RXRa partner concentration 90 nM). The gist of the method:
as §1

Test [14] concerns PPARg DBDmut IVT, anti-PPARg (DBD mutation: PPARg1 K132A/R137A, NR concentration 270 nM). The gist of the method:
as §1

Test [15] has as its system PPARg homodimer (NR concentration 180 nM). The gist of the method:
as §1

For test [16], the system named is PXR:RXRa (NR concentration 270 nM, RXRa partner concentration 90 nM). The gist of the method:
as §1

The subject of test [17] is PXR homodimer (NR concentration 270 nM). Summed up: as §1
Test [18] has as its system RARa:RXR (NR concentration 270 nM, RXRa partner concentration 90 nM). The gist of the method: as §1
The test system of test [19] is RARa homodimer (NR concentration 270 nM). Summed up: as §1
The subject of test [20] is RARb:RXRa (NR concentration 270 nM, RXRa partner concentration 90 nM). Summed up: as §1

Take CTACCAAGGTGAACAAGGTCGTCGATTACTATTC: the PBM binding z-score is 1.41 in [1]; 1.49 in [2]; 0.0578 in test [3]; 1.95 in test [4]; -0.568 in test [5]; 2.77 in test [6]. In addition, the PBM binding z-score came to 1.41 in test [7]; 1.59 in test [8]; 0.0715 in [9]; 0.943 in [10]; 2.69 in [11]; 2.94 in test [12]. Also, the PBM binding z-score in test [13] is 0.293; in test [14], -0.426; in test [15], 1.09; in [16], 2.61; in test [17], 0.761; in [18] it was 2.65. Besides, the PBM binding z-score was determined as 0.41 in test [19] and 2.27 in test [20].

Take CCGACTGGGGCACAAAGGTTACCATACCATCCGG: the PBM binding z-score in test [1] was 0.682; in [2] it was 0.574; in test [3] it was 0.127; in test [4], 1.44; in [5], -1.09; in test [6], 3.24. For the same sequence, the PBM binding z-score in test [7] is 4.16; in test [8], 5.34; in [9] it was 2.72; in test [10], 5.14; in test [11] it was 3.32; in [12], 4.48. For the same sequence, the PBM binding z-score in test [13] is -0.0878; in [14], -1.02; in [15], 0.929; in [16], 1.58; in test [17], 0.126; in test [18], 2.57. Moreover, the PBM binding z-score is 0.061 in [19] and 2.31 in [20].

As to CCTTACGGGTCACTCCAGGTTGTAGCATCGGAGT, the PBM binding z-score in test [1] stood at 4.5; in test [2], 6.32; in [3], 0.477; in [4] it was 3.72; in [5] it was 0.0911; in [6], 4.42. Also, the PBM binding z-score in test [7] amounted to 2.92; in test [8], 3.54; in test [9] it was 0.72; in test [10] it was 2.5; in test [11], 2.42; in test [12], 3.11. Moreover, the PBM binding z-score was 0.374 in [13]; 0.469 in test [14]; 1.62 in [15]; 3.85 in [16]; -0.0202 in test [17]; 3.84 in [18]. Moreover, the PBM binding z-score in [19] came out at 0.553; in test [20], 3.65.

Turning to TCTGCTAGGTCAGTTGCTCAGCTAACGAGCTGCC, the PBM binding z-score in [1] was 0.259; in [2] it was 0.241; in test [3], -0.836; in [4], -0.204; in [5] it was -0.131; in [6], 0.67. For the same sequence, the PBM binding z-score in [7] was -0.489; in [8], 1.14; in test [9] it was 0.796; in test [10] it was 1.19; in test [11] it was 2.23; in test [12], 2.17. Besides, the PBM binding z-score in test [13] is -0.136; in test [14], 0.103; in test [15], -0.987; in test [16], -0.163; in test [17], -1.12; in test [18], -0.122. For the same sequence, the results for the PBM binding z-score in [19] and in test [20] were -1.62 and 2.9, respectively.

For the sequence CGTCAAAGTTCAATGTAACGTAACAGAAAGCAGC, the PBM binding z-score was 6.08 in [1]; 5.08 in test [2]; 3.29 in [3]; 3.5 in test [4]; 1.74 in [5]; 4.08 in test [6]. Also, the PBM binding z-score is 3.65 in [7]; 4.35 in [8]; 1.83 in test [9]; 3.34 in test [10]; 0.367 in [11]; 1.51 in test [12]. Moreover, the PBM binding z-score was determined as 1.4 in [13]; 0.705 in test [14]; 2.6 in [15]; 4.03 in test [16]; 4 in [17]; 3.03 in test [18]. Besides, the PBM binding z-score in test [19] stood at 1.95; in test [20], 4.83.

As to GATACAGGGTCAGCTAGAGGACAGAGTATGGAAA, the PBM binding z-score was 4.89 in test [1]; 3.3 in test [2]; -0.154 in test [3]; 2.61 in [4]; -0.241 in test [5]; 4.58 in test [6]. Also, the PBM binding z-score in [7] was determined as 3.93; in test [8], 3.23; in test [9] it was 1.06; in [10] it was 2.12; in test [11], 1.12; in test [12] it was 2.33. The PBM binding z-score in test [13] is 0.573; in [14] it was 0.147; in test [15], 2.5; in [16] it was 3.17; in [17], 0.27; in test [18] it was 4.99. The PBM binding z-score in [19] worked out at 0.599; in [20], 4.34.
